Screening data (PubChem)
Only some compounds are listed: those with a hit (about 7% of all), similar ones and a draw of the others.
D3 antag: D3 dopamine receptor (human) antagonism | D3R cells, DiscoveRx beta-arrestin luminescence, antagonist mode; hits give low values | P35462 | 360,000 compounds, 2.5% hits | max response, negative = inhibition, %; in the data active means max response below about -50%; inconclusive means no clear call, values can overlap the other calls
Target sequence (P35462 whole entry, looked up): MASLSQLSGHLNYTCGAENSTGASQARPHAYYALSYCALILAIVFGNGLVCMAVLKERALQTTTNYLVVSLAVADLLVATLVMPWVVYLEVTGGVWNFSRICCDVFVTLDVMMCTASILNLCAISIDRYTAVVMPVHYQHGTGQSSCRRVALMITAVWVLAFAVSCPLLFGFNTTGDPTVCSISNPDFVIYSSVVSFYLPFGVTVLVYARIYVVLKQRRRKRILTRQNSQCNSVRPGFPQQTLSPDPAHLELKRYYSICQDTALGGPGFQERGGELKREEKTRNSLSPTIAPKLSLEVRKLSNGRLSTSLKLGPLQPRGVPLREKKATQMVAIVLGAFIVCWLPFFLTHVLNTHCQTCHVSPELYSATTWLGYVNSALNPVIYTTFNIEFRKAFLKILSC
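Cells plated overnight at 1500 cells/well, then exposed to library compounds with dopamine controls for 90 minutes at 37 degrees C. DiscoveRx reagent added for 30–60 minutes at room temperature; luminescence read, quantitative HTS format.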
IL1B secr inh: inhibitors of inflammasome signaling (IL-1 beta secretion) | 360,000 compounds, 4.7% hits | AID 743279 | activity change, % at 57.5 µM | THP-1 LPS/ATP IL-1B secretion, AlphaLISA, 16 h; hits give low values; in the data active means activity change below about -50%; inconclusive means mostly about -30% to -49%
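Secreted IL-1B measured by AlphaLISA bead assay after 16 h compound exposure of THP-1 cells; compounds (final up to 57.5 uM) added 1 h before LPS (250 ng/mL) and ATP (1.25 mM) stimulation; lower signal means less secretion.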
ATXN2 expr inh: inhibitors of ATXN2 expression; AID 1745845; Potency, µM (top dose mostly 57 µM), usual class: inhibitors; HEK-293 ATXN2-luciferase reporter, luminescence, 24 h; 360,000 compounds, 0.72% hits; further: nearly all actives have a fitted effect of over 55% in size
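ATXN2-luciferase reporter cells (luciferase flanked by upstream and downstream ATXN2 gene portions) were treated 24 h at 37 °C with compounds at up to 57 uM. SteadyGlo luminescence gave expression; GF-AFC fluorescence gave viability.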
DRD3 agonist: D3 dopamine receptor (human) agonism. D3R DiscoveRx beta-arrestin cells, luminescence, 90 min. P35462. max activation, %. 410,000 compounds, 0.58% hits; in the data active means max activation above about 30%
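Agonist mode: compounds and dopamine controls were applied to plated cells for 90 min at 37 degrees C after an overnight attachment at 1500 cells/well. Luminescent read-out followed 30 - 60 minutes at room temperature with DiscoveRx detection reagent.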
S2 tox: reduces viability in counter-screen for ATXN expression inhibitors; S2 cells (HEK-293 line with an ATXN2-luciferase reporter) viability, CellTiter-Fluor protease fluorescence, 24 h; Potency, µM (top dose mostly 56.7 µM), most hits filed as cytotoxic; 400,000 compounds, 0.49% hits; further: nearly all actives have a fitted effect of over 40% in size
a7 integrin act: activators of alpha7 integrin expression for muscular dystrophy; alpha7betagal myoblasts, beta-gal FDG fluorescence, 48 h; Potency, µM (titrated, usually from 38.3 µM), hits mostly activators; 350,000 compounds, 0.064% hits; AID 624291; further: nearly all actives have a fitted effect of over 60% in size
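Alpha7betagal+/- myoblasts (passage 13) were plated 16-24 hr, then exposed to compounds (1:260 dilution of DMSO stock) for 48 hours at 37C. After MPER lysis, β-galactosidase reporter activity was read as FDG fluorescence (ex 480/em 540) after 30 minutes.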
Each line names hits and unclear results; the compound was inactive in the other large screens. Unless noted, the call rests on the fitted dose curve; in most records, active means well fitted curve in the direction sought with a large enough effect; inconclusive means small, poorly fitted or top-dose-only effect, or another doubt; inactive means no such curve, though single readings can be large; an effect the other way counts as inactive or inconclusive.

O=C(C1CCCO1)N1CCN(C(=S)Nc2ccccc2)CC1 (stereo not given)	none
CCC(=O)NC(=S)Nc1ccc(NC(=O)c2ccc(OC)cc2)cc1	S2 tox inconclusive
COc1ccc([C@H]2CC(=O)C=C(c3ccc4c(c3)sc3ccccc34)C2)cc1	none
O=C(N/N=C/c1cc2c(cc1Br)OCO2)c1cc2ccccc2o1	D3 antag -107, IL1B secr inh inconclusive
O=C(COC(=O)c1ccc(S(=O)(=O)N2CCOCC2)cc1)NCc1ccccc1	none
O=C(Nc1ccc2ccccc2c1)[C@@H]1C[C@H]1[C@@H](NP(=O)(c1ccccc1)c1ccccc1)c1ccccc1	none
COCCn1c(SCC(=O)NC2CCCC2)nc2cccnc21	none
CCCc1[nH]nc2c1C(c1ccccc1OC)C(C#N)=C(N)O2 (stereo not given)	IL1B secr inh -53.1
CC(C)(C)c1ccc(/C=C/C(=O)c2ccc(NC3=NCCCS3)cc2)cc1	IL1B secr inh -100, ATXN2 expr inh inconclusive
Cc1ccc(NC(=O)CN(C)Cc2c(O)ccc3ccccc23)cc1	IL1B secr inh -101.3
O=C(O)c1ccccc1S(=O)(=O)NCC(O)COC1CCCCC1 (stereo not given)	none
Cc1cccc(/C=C(\c2nc3ccccc3[nH]2)S(=O)(=O)c2ccccc2)c1	D3 antag -62, IL1B secr inh -110, ATXN2 expr inh inconclusive, S2 tox inconclusive
CN1C(=O)C2(C(C#N)=C(N)N(c3ccc(Cl)cc3)C3=C2C(=O)CC(C)(C)C3)c2ccccc21 (stereo not given)	none
O=C1c2cccc3c([N+](=O)[O-])ccc(c23)C(=O)N1c1nccs1	IL1B secr inh -107.1, ATXN2 expr inh inconclusive
Cc1ccccc1N1CCN(CCCCN2C(=O)C3CCCN3C2=O)CC1 (stereo not given)	D3 antag -84
Brc1c(CSc2nc3ccccc3o2)nc2ncccn12	none
CC(CN1CCOCC1)OC(=O)C(C)(c1ccccc1)c1ccccc1 (stereo not given)	D3 antag inconclusive
COc1ccccc1Nc1nc(N)nc(CCl)n1	IL1B secr inh -100
Cc1ccc(CSc2nnc(-c3ccc(NS(=O)(=O)c4ccccc4)cc3)o2)cc1	IL1B secr inh -57, S2 tox inconclusive
O=C(COC(=O)c1cnc(Cl)c(Cl)c1)Nc1cccc(S(=O)(=O)N2CCOCC2)c1	none
C=CS(=O)(=O)N(Cc1ccc(Cl)c(Cl)c1)C[C@@H](O)CO	IL1B secr inh -104, ATXN2 expr inh inconclusive, S2 tox inconclusive
COc1ccc(CCN(C)C2CCCN(C(=O)c3sccc3C)C2)cc1OC (stereo not given)	D3 antag -64
CCCCCCCn1ccc(=N)cc1	IL1B secr inh inconclusive, ATXN2 expr inh inconclusive
CCn1c(C)cc(C(=O)CN2C(=O)c3ccccc3S2(=O)=O)c1C	ATXN2 expr inh inconclusive
COc1ccc2c(c1)[C@H]1[C@H](CO2)[C@H](c2ccccc2)[C@]2(C)C(=O)N(Cc3ccc(C)cc3)CC(=O)N12	IL1B secr inh -56, S2 tox inconclusive
Cc1ccc(OCC(=O)Nc2ccccc2C(=O)OCc2cc(=O)n3nc(C4CC4)sc3n2)cc1	DRD3 agonist 37.1 (no result: D3 antag, IL1B secr inh, a7 integrin act)
COC(=O)C1=[N+]([O-])OC(C(=O)OC)C1c1c[nH]c2ccccc12 (stereo not given)	D3 antag -55.8
CCCOc1ccc(F)cc1-c1cc(C(=O)NCc2ccccc2)[nH]n1	D3 antag -99, IL1B secr inh inconclusive (no result: a7 integrin act)
COc1ccc2c(C)nc(Nc3nc(-c4ccccc4)cc(=O)[nH]3)nc2c1	IL1B secr inh -63, S2 tox inconclusive
CC1CCCCN1S(=O)(=O)c1ccc(C(=O)N(CCCN(C)C)c2nc3cc4c(cc3s2)OCO4)cc1 (stereo not given)	S2 tox inconclusive
O=C1c2ccc3c4c(ccc(c24)C(=O)N1c1ccc(O)cc1)C(=O)N(c1ccc(O)cc1)C3=O	none
O=C(COC(=O)Cn1cnc2ccccc21)Nc1cccc([N+](=O)[O-])c1	a7 integrin act 11µM
COc1ccc(/C=C/C(=O)Nc2ccc(C)c(S(=O)(=O)N3CCOCC3)c2)cc1	ATXN2 expr inh 22.4µM, S2 tox inconclusive (no result: a7 integrin act)
Cc1ccc(S(=O)(=O)N2CCN(Cc3nnc(-c4c(-c5ccccc5)noc4C)o3)CC2)cc1	a7 integrin act inconclusive
Cc1ccc(SC(CC(=O)c2ccc(F)cc2)C(=O)O)cc1 (stereo not given)	IL1B secr inh -96.2
COc1ccc(-c2c(-c3ccsc3)oc(=O)c3cc(OC)c(OC)cc23)cc1	DRD3 agonist 39.2
CCSC1=NC2(CCCCC2)Nc2sc3c(c21)CCCC3	D3 antag -61
CN(C)NC(=O)C12CCC(C)(C(=O)O1)C2(C)C (stereo not given)	none (no result: ATXN2 expr inh)
CCOC(=O)N1CCN(Cc2ccccc2Cl)CC1	none
CCSc1nc2ccccc2n1C(=O)/C=C/c1ccc(OC)c(OC)c1	D3 antag -51.2, IL1B secr inh -102.5, ATXN2 expr inh 7.94µM, S2 tox 8.91µM
CCOc1cc(/C=C\c2[nH]c(=O)[nH]c(=O)c2[N+](=O)[O-])ccc1OC(C)CC (stereo not given)	IL1B secr inh -92, ATXN2 expr inh inconclusive
C[C@H](CO)N1C[C@H](C)[C@@H](CN(C)Cc2ccc(-c3ccccc3)cc2)Oc2c(NS(=O)(=O)c3ccccc3)cccc2C1=O	IL1B secr inh inconclusive, S2 tox inconclusive
Cc1nnc2c(NCCc3ccccc3)nc3ccccc3n12	none
CC(C)c1nc(C#N)c(NN)o1	none (no result: ATXN2 expr inh)
CCCCCCSc1ccc(-c2nc3cnccn3c2NC2CCCCC2)cc1	none (no result: S2 tox, a7 integrin act)
Cc1ccn2c(Nc3ccc4c(c3)OCO4)c(-c3ccc(C)o3)nc2c1	S2 tox inconclusive (no result: D3 antag, IL1B secr inh, a7 integrin act)
COc1ccc(-c2cn[nH]c2-c2ccc(OCc3ccccc3)cc2O)cc1	D3 antag inconclusive, IL1B secr inh -99
CC1CCCCN1CCCNC(=O)c1ccc2c(c1)sc1nc(-c3ccc(F)cc3)cn12 (stereo not given)	ATXN2 expr inh 14.1µM, S2 tox 31.6µM (no result: D3 antag, IL1B secr inh, a7 integrin act)
CC(=O)Nc1ccc(S(C)(=O)=O)c(C)c1	none
COc1ccccc1CNc1ccc(Br)cn1	DRD3 agonist 32.7 (no result: S2 tox)
O=C(/C=C/c1ccccc1)c1ccc(NC2=NCCCS2)cc1	IL1B secr inh -102
